High-throughput results (PubChem BioAssay)
Rows were chosen to be rich in hits. Some 1.3% of all compounds tested hit in one or more screens of this group.
RTF Ca sens inh = cardiac RTF calcium desensitization; inhibition, % at 7.15 µM; 340,000 tested, 0.12% active; P19429+P45379; IANBD-labeled cardiac RTF, Ca2+ fluorescence;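 active means inhibition above the mean inhibition of all tested compounds plus 3 SD, cut at about 17% in these data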;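 further: assay run at fixed EC70 calcium of 1.6 mM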
cardiac RTF act = increases calcium sensitivity of human cardiac regulated thin filaments; IANBD-labeled TnC RTF fluorescence at EC20 calcium; 0% EC20 calcium, 100% full calcium; 340,000 tested, 0.24% active; activation, % at 7.2 µM; P19429+P45379;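 active means activation above the mean over all tested compounds plus 3 SD, cut at about 30% in these data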;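 further: rise in fluorescence read as greater calcium sensitivity of cardiac thin filaments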
CRFR2-BP antag = blocks CRF-induced signaling of the CRF-BP/CRF-R2 complex. HEK293 CRF-R2/CRF-BP, CRF-induced calcium fluorescence. inhibition, % at 11.8 µM. 350,000 tested, 0.59% active. AID 588475;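 active means inhibition of the ligand-induced calcium signal above about 50% at the single tested concentration, limit read from the data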
C-LANA FP = blocks KSHV LANA C-terminal domain binding to DNA | 340,000 tested, 0.078% active | inhibition, % at 9 µM | AID 504423 | MBP-C-LANA/FAM-LBS DNA binding, fluorescence polarization;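 active means highest replicate inhibition at or above 60% at 9 µM, even if other replicates fall short; inactive means all replicates below 60% inhibition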
CRFR2-BP ag = CRF-BP/CRF-R2 complex agonism; HEK293 CRF-R2/CRF-BP, calcium dye fluorescence (FLIPR); percent of saturating CRF peptide response; AID 588473; activation, % at 13.2 µM; 350,000 tested, 0.46% active;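 active means activation of at least 50%, plus an integration ratio under a set limit after plate pattern correction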
Keap1 Nrf2 FP = inhibitors of human Keap1-Nrf2 protein-protein interaction; Q14145; Keap1 Kelch-Nrf2 peptide fluorescence polarization, 1536-well; inhibition, % at 9.4 µM; 340,000 tested, 0.15% active; AID 504523; in the data active means inhibition above about 12%;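 further: human Keap1 Kelch domain with fluorescein labeled Nrf2 9mer peptide probe; higher means more block of Keap1 binding to Nrf2 peptide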
Target sequence (Q14145 whole entry, looked up, the tested form may be a part): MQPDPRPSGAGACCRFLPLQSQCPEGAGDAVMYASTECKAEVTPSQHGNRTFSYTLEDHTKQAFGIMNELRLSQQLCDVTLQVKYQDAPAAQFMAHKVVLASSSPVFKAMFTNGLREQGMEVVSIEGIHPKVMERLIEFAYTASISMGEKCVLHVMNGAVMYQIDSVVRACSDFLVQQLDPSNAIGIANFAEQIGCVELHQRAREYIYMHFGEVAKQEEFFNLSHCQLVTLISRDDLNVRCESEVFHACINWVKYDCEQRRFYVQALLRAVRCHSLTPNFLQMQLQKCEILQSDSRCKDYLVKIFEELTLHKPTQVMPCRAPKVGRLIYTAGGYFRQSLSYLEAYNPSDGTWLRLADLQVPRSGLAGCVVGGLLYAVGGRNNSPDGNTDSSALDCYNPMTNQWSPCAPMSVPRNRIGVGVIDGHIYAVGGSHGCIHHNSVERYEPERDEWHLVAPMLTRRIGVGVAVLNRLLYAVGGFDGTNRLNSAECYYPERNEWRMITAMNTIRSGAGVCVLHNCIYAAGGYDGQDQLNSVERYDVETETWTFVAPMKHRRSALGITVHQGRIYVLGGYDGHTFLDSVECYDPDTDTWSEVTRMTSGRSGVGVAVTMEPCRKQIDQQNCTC
Hits are given with their value.

COc1cc(CC(=O)OCC(=O)Nc2cc([N+](=O)[O-])ccc2F)cc(OC)c1OC was read as RTF Ca sens inh inactive, cardiac RTF act inactive, CRFR2-BP antag inactive, C-LANA FP inactive, CRFR2-BP ag inactive and Keap1 Nrf2 FP inactive.
`CC1(C)CC(=O)C(C2C3=C(CC(C)(C)CC3=O)Oc3c(Br)cc(Br)cc32)=C(O)C1` (centres undefined) gave RTF Ca sens inh inactive, cardiac RTF act inactive, CRFR2-BP antag inactive, C-LANA FP inactive, CRFR2-BP ag 82 and Keap1 Nrf2 FP inactive.
CC(Oc1ccc(C(=O)c2ccccc2)cc1)C(=O)Nc1ccc(S(N)(=O)=O)cc1 (centres undefined) was read as RTF Ca sens inh inactive, cardiac RTF act inactive, CRFR2-BP antag inactive, C-LANA FP inactive, CRFR2-BP ag 61 and Keap1 Nrf2 FP inactive.
Cc1cc(C(=O)NC2CC(C)(C)Cc3c2cnn3-c2ccccc2)n(C)n1 (centres undefined) was read as RTF Ca sens inh inactive, cardiac RTF act inactive, CRFR2-BP antag inactive, C-LANA FP inactive, CRFR2-BP ag inactive and Keap1 Nrf2 FP inactive.
Cc1ccc(NC(=O)c2ccccc2NS(=O)(=O)c2ccc(Cl)s2)cc1 was read as RTF Ca sens inh inactive, cardiac RTF act inactive, CRFR2-BP antag 80, C-LANA FP inactive, CRFR2-BP ag 65 and Keap1 Nrf2 FP inactive.
`Cc1cccc(N=Cc2[nH]c3ccc(Br)c(Cl)c3c2O)c1` gave RTF Ca sens inh inactive, cardiac RTF act 63, CRFR2-BP antag inactive, C-LANA FP inactive, CRFR2-BP ag 192 and Keap1 Nrf2 FP inactive.
For CCOc1ccc(N(CC(=O)NC2CCC(C)CC2)S(=O)(=O)c2c(C)noc2C)cc1 (centres undefined) the results were RTF Ca sens inh inactive, cardiac RTF act inactive, CRFR2-BP antag 61.8, C-LANA FP inactive, CRFR2-BP ag inactive and Keap1 Nrf2 FP inactive.
Screening NC(=O)C1=C(c2ccccc2)c2ccccc2C1=O returned RTF Ca sens inh inactive, cardiac RTF act inactive, CRFR2-BP antag inactive, C-LANA FP inactive, CRFR2-BP ag 67 and Keap1 Nrf2 FP inactive.
`CC(C)NC(=O)N(C)C[C@H]1Oc2c(NS(=O)(=O)c3cccs3)cccc2C(=O)N([C@H](C)CO)C[C@@H]1C` gave RTF Ca sens inh inactive, cardiac RTF act inactive, CRFR2-BP antag inactive, C-LANA FP inactive, CRFR2-BP ag inactive and Keap1 Nrf2 FP inactive.
Cc1ccc(S(=O)(=O)/N=C2/NC(=O)/C(=C/c3ccccc3)S2)cc1 was read as RTF Ca sens inh inactive, cardiac RTF act inactive, CRFR2-BP antag 115, C-LANA FP inactive, CRFR2-BP ag inactive and Keap1 Nrf2 FP inactive.
`O=C(O)c1[nH]c2ccccc2c1C(c1ccccc1)c1c(C(=O)O)[nH]c2ccccc12` gave RTF Ca sens inh inactive, cardiac RTF act inactive, CRFR2-BP antag inactive, C-LANA FP inactive, CRFR2-BP ag inactive and Keap1 Nrf2 FP inactive.
For COc1ccc(Cl)cc1Nc1nc(NCCO)nc(N2CCCCC2)n1 the results were RTF Ca sens inh inactive, cardiac RTF act inactive, CRFR2-BP antag 51, C-LANA FP inactive, CRFR2-BP ag inactive and Keap1 Nrf2 FP inactive.
For CN(C)c1nc(N)c2nccnc2n1 the results were RTF Ca sens inh inactive, cardiac RTF act inactive, CRFR2-BP antag inactive, C-LANA FP inactive, CRFR2-BP ag inactive and Keap1 Nrf2 FP inactive.
For CC(C)Cc1ccc(CN2CCCC(NC(=O)CCN3CCCCC3=O)C2)cc1 (centres undefined) the results were RTF Ca sens inh inactive, cardiac RTF act inactive, CRFR2-BP antag inactive, C-LANA FP inactive, CRFR2-BP ag inactive and Keap1 Nrf2 FP inactive.
Screening O=C(CCC(=O)N1CCOc2ccc(Cl)cc21)NCc1ccccc1 returned RTF Ca sens inh inactive, cardiac RTF act inactive, CRFR2-BP antag inactive, C-LANA FP inactive, CRFR2-BP ag 243.4 and Keap1 Nrf2 FP inactive.
`COc1cccc(NC(=O)Nn2cnnc2)c1` gave RTF Ca sens inh inactive, cardiac RTF act inactive, CRFR2-BP antag inactive, C-LANA FP inactive, CRFR2-BP ag inactive and Keap1 Nrf2 FP inactive.
For O=C(NCc1ccccc1)C1=C[C@H](c2ccccc2)C[C@H](OCc2ccc(CO)cc2)O1 the results were RTF Ca sens inh inactive, cardiac RTF act inactive, CRFR2-BP antag 83, C-LANA FP inactive, CRFR2-BP ag inactive and Keap1 Nrf2 FP inactive.
`COc1ccc(OC)c(NC(=O)C2CCN(S(=O)(=O)c3c(C)noc3C)CC2)c1` gave RTF Ca sens inh inactive, cardiac RTF act inactive, CRFR2-BP antag inactive, C-LANA FP inactive, CRFR2-BP ag inactive and Keap1 Nrf2 FP inactive.
